This note sets out measurements from PubChem BioAssay (EPA / NIEHS).

Inconclusive results are not listed. Activity calls are given as the source filed them. The calls were made as follows: active = hit-call score of the fitted dose curve at least 0.9, where 1 is the maximum; inconclusive = response in the unintended direction; inactive = score below 0.9.

This assay is described as follows: ATG_M_19_TRANS: Attagene TRANS-FACTORIAL HepG2 Assay for M19 Transcription Factor (Internal Marker) (AID 2282974). To be noted: HepG2 Attagene TRANS-FACTORIAL M19 internal marker reporter. How it is done: ATG_TRANS is a cell-based, multiplexed-readout assay that uses HepG2, a human liver cell line, with measurements taken at 24 hours after chemical dosing in a 24-well plate.ATG_M_19_TRANS is one of 30 assay component(s) measured or calculated from the ATG_TRANS assay. It is designed to make measurements of mRNA induction, a form of inducible reporter, as detected with fluorescence intensity signals by Reverse transcription polymerase chain reaction (RT-PCR) and Capillary electrophoresis technology.Data from the assay component ATG_M_19_TRANS was analyzed into 1 assay endpoint. This assay endpoint, ATG_M_19_TRANS, was analyzed in the positive analysis fitting direction relative to DMSO as the negative control and baseline of activity. Using a type of inducible reporter, measures of mRNA for gain-of-signal activity can be used to understand the background control at the transcription factor-level as they relate to the gene . Furthermore, this assay endpoint can be referred to as a secondary readout, because this assay has produced multiple assay endpoints where this one serves a background control function. To generalize the intended target to other relatable targets, this assay endpoint is annotated to the background measurement intended target family, where the subfamily is internal marker.
Human liver HepG2 cells are transiently transfected with multiple reporter transcription units (MRTUs) in 6-well plates using FuGene 6 reagent (Roche; 3 ml FuGene/1 mg DNA). The MRTU constructs are regulated by a cis-regulating element (promoter). […] A major difference between the CIS and TRANS system is that in CIS activities of endogenous TFs are measured, whereas the TRANS assay evaluates changes in activities of exogenous, chimeric NR-Gal4 proteins. […] At the end of 24 hour incubation, total RNA was isolated using TriZol reagent (Invitrogen). The isolated RNA is then reverse-transcribed using oligo(dT) primer and Mo-MLV reverse transcriptase (Invitrogen) with DNAse I (Ambion) treatment for 30 min. The one-tenth of the produced cDNA was amplified by PCR using Taq DNA polymerase (Invitrogen) and two reporter sequence-specific primers. The PCR products were fluorescently labeled by primer extension with 6-arboxyfluorescein (6-FAM) 5'-labeled reporter sequence-specific primer (2 min at 95 C, 20 s at 68 C and 10 min at 72 C) and these products were digested with 5U of HpaI (New England Biolabs) for 2h at 37 C. The fragments were purified using Qiaquick PCR columns (Qiagen), analyzed on an ABI 3130xL genetic analyzer (Applied Biosystems) with peak positions identified by using a set of X-rhodamine (ROX)-labeled MapMarker1000 molecular weight standards (BioVentures). The raw capillary electrophoresis data was processed using Attagraph software (Attagene).
On to `O=C(O)C(F)(F)C(F)(F)C(F)(F)OC(F)(C(F)(F)F)C(F)(F)F`, for which the compound was called inactive.
Then `OCC(O)CC(F)(F)C(F)(F)C(F)(F)C(F)(F)C(F)(F)C(F)(F)C(F)(F)C(F)(F)F` (stereo not given), with “inactive”.
In the case of `CCCCCCCCCCCCCC[P+](CCCC)(CCCC)CCCC` it was “inactive”; in that of `CN(N=O)C(=O)N[C@@H]1[C@@H](O)[C@H](O)[C@@H](CO)O[C@@H]1O`, “inactive”.
Then `O=C1C=CC(=O)N1c1ccccc1`, with “inactive”; and `Nc1cccnc1N`, with “inactive”.
For the compound `OCCC(O)CO` (stereo not given), the compound was classed as inactive.
In the case of `CCCCCC/C=C/CCCCCCCC(=O)O` it was “inactive”; in that of `C=C(C)CCCC`, “inactive”.
Then `Cc1cnccn1`, with “inactive”.
Then `Brc1nc2ccccc2s1`, with “inactive”.
In the case of `COCCOCCC[Si](C)(O[Si](C)(C)C)O[Si](C)(C)C`, the call was inactive.
Then `O=C(Cl)c1ccc(Cl)cc1Cl`, with “inactive”; and `CCOC(C=C(C)CCC=C(C)C)OCC`, with “inactive”.
Then `CC(=O)CCC(C)C`, with “inactive”.
Then `O=S(=O)(Cl)C(F)(F)C(F)(F)C(F)(F)C(F)(F)C(F)(F)C(F)(F)C(F)(F)C(F)(F)F`, with “inactive”.
Regarding `C[Si](C)O[Si](C)C`, the call was inactive.
Regarding `CO[Si](C)(CCC(F)(F)C(F)(F)C(F)(F)C(F)(F)C(F)(F)C(F)(F)F)OC`, the outcome was inactive.
Then `CCC/C=C/CO`, with “inactive”.
Take `COCCC(=O)OC`: the outcome was inactive.
In the case of `O=C(F)C1(F)C(F)(F)C(F)(F)C(F)(F)C(F)(F)C1(F)F` it was “inactive”.
Consider `CC(C)CCCC(C)CCO` (stereo not given), for which the call was inactive.
On to `CC(C)(C)c1cc(Cc2cc(C(C)(C)C)c(O)c(C(C)(C)C)c2)cc(C(C)(C)C)c1O`, for which the call was inactive.
In the case of `CCc1ccc(C)nc1` it was “inactive”.
In the case of `CC(C)C(=O)OCc1ccccc1` it was “inactive”; in that of `COc1ccccc1C=O`, “inactive”; in that of `Cc1ccc(O)cn1`, “inactive”.
Then `O=C1C=CC(=O)N1c1ccc(Cc2ccc(N3C(=O)C=CC3=O)cc2)cc1`, with “inactive”.
For the compound `CC1=CCC2C(=O)OC(=O)C2C1` (stereo not given), the compound was called inactive.
In the case of `CCc1cccc(C)c1N(C(=O)C(=O)O)C(C)COC` (stereo not given) it was “inactive”; in that of `O=S(=O)(O)CCC(F)(F)C(F)(F)C(F)(F)C(F)(F)F`, “inactive”; in that of `Cc1ccc2c(c1)OCC(=O)CO2`, “inactive”.
Turning to `O=c1[nH]cccc1O`, the call was inactive.
In the case of `O=C(O)C(F)(F)C(F)(F)C(F)(F)OC(F)(F)F` it was “inactive”; in that of `CCCCOC(=O)C(C)O` (stereo not given), “inactive”; in that of `CCOC(=O)CC(=O)C(F)(F)C(F)(F)F`, “inactive”.
In the case of `CCC(C)CO` (stereo not given), the compound was called inactive.
With `Nc1cc([N+](=O)[O-])cc(Cl)c1O`, the compound was classed as inactive.
Then `CCN=C1C=CC(=C(c2ccc(N(CC)CC)cc2)c2ccc(N(CC)CC)cc2)c2ccccc21`, with “inactive”; and `O=C(O)CCC(F)(F)C(F)(F)C(F)(F)C(F)(F)C(F)(F)C(F)(F)C(F)(F)F`, with “inactive”.
